For 92 compounds, inhibition results are on record in PubChem BioAssay AID1445 (SRMLSC, 2008).

The structures appear in SMILES notation. Screen size: about 220,000 compounds; about 910 (0.41%) were called active. The entries come from a sample that favours actives as a whole. Results with a measured potency or affinity are listed apart. A number with no mark means an inactive call.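 Rule for the calls: active = primary inhibition above the hit cutoff, then over 50% inhibition at one or more dose response concentrations (cut at about 23% in these data, passing the limit was not always enough); inconclusive = conflicting primary data, or primary hits not chosen for dose response; inactive = low primary inhibition, or under 50% at every dose.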

For this assay, the target named is Aminopeptidase N (Plasmodium falciparum (isolate 3D7)) (UniProt O96935). Put plainly: malaria alanyl aminopeptidase activity blockers – biochemical, fluorogenic H-Leu-NHMec substrate, 1536-well (AID 1445).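 Note: plate controls were DMSO full reaction for no effect and no enzyme background for full effect.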 The note with it: recombinant M1AAP, H-Leu-NHMec fluorogenic kinetic assay; at 30 µM, active compounds read high unless noted.
Aminopeptidase N (Plasmodium falciparum (isolate 3D7)), sequence (O96935 whole entry, looked up): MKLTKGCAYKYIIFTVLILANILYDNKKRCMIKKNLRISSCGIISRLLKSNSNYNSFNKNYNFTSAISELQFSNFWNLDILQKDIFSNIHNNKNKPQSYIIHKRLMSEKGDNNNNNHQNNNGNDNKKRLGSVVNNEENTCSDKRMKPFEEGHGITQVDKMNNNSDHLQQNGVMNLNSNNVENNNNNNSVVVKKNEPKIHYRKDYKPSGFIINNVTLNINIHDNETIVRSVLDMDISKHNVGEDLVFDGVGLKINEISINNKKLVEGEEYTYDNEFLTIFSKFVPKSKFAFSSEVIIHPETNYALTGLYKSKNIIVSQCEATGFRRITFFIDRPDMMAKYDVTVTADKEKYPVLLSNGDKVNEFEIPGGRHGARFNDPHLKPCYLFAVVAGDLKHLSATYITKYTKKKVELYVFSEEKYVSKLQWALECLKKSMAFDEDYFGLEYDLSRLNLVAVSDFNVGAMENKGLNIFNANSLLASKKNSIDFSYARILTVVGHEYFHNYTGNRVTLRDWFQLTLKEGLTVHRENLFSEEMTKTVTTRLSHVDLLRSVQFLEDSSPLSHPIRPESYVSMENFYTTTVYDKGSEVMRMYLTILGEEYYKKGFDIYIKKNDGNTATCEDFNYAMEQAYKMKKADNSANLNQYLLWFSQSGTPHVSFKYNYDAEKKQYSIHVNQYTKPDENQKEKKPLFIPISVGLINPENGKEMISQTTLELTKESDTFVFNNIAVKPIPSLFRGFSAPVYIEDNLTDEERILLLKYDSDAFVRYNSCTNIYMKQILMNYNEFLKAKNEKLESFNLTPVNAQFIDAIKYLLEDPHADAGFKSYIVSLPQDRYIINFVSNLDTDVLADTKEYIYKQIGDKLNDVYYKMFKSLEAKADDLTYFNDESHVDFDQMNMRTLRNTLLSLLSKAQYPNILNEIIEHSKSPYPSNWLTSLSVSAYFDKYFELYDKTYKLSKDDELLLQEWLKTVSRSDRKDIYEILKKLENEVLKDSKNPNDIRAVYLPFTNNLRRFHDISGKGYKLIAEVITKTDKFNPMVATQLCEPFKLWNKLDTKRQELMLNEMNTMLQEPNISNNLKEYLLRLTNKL
By inhibition is commonly meant the relative decrease from the control value, in per cent. Take `Cc1c(CCC(=O)O)c(=O)oc2cc3oc4c(c3cc12)CCCC4`: the inhibition is 8.26%.

In the case of `COc1nnc(-c2ccc(N3CCOCC3)c(NC(C)=O)c2)c2ccccc12`, the inhibition is 4.98%.

For the compound `COc1ccc(C(=O)c2c(C)oc3ccc(O)c(CN4CCOCC4)c23)cc1`, the inhibition was 1.06%.

On to `O=c1oc2ccccc2nc1/C=C(O)/C=C\c1ccccc1`, for which the inhibition was 5.28%.

On to `C[C@H](CCC(=O)O)[C@H]1CC[C@H]2[C@@H]3C(=O)C[C@@H]4CC(=O)CC[C@]4(C)[C@H]3CC(=O)[C@]12C`, for which the inhibition was 7.14%.

Turning to `Cc1ccc(S(=O)(=O)NC(=O)c2ccc(Br)o2)cc1`, the inhibition was 0.41%.

Regarding `O=C(NCc1n[nH]c(=S)n1-c1ccc(Br)cc1)c1ccc(S(=O)(=O)N2CCOCC2)cc1`, the inhibition was 2.45%.

`C=C1CCN([C@@H](C)C(=O)NCc2ccc(OC)cc2)S(=O)(=O)c2ccccc21`: the inhibition was 6.29%.

As for `CCC(C)NC(=O)CSc1nc(-c2cccs2)cc(C(F)(F)F)n1` (configuration not stated), the inhibition is 18.3%.

On to `Cc1ccc(S(=O)(=O)N2c3ccccc3CC2C)cc1` (configuration not stated), for which the inhibition was 2.44%.

Regarding `O=S(=O)(Nc1ncnc2sc3c(c12)CCC3)c1ccc(Cl)s1`, the inhibition is 20%.

`O=C(c1ccc(F)cc1)N(NC(=O)C(O)(c1ccccc1)c1ccccc1)c1ccccc1`: the inhibition is 0.71%.

Regarding `Cc1c(C(c2ccccc2O)c2c(C)n(C)n(-c3ccccc3)c2=O)c(=O)n(-c2ccccc2)n1C`, the inhibition was -0.33%.

Take `COc1ccc(-n2c(NC(=O)c3ccc(Br)o3)c(C#N)c3nc4ccccc4nc32)cc1`: the inhibition is 1.59%.

For `Cc1nn(-c2ccccc2)c(C)c1/C=N/NC(=O)c1cc(C23CC4CC(CC(C4)C2)C3)[nH]n1`, the inhibition was 8.14%.

As for `CCOc1cc(C)c(Cl)cc1S(=O)(=O)NCC1CCCO1` (configuration not stated), the inhibition is 1.73%.

For the compound `CCC(CC)C(=O)NN(C(=O)c1ccncc1)C1CC(=O)N(c2ccccc2)C1=O` (configuration not stated), the inhibition is 0.84%.

Turning to `COc1ccc(N2CCN(CC(=O)N3CCC(C)CC3)CC2)cc1`, the inhibition was 24.4% (active).

With `COc1ccc(NC(=S)NCc2ccccn2)cc1OC`, the inhibition is 10.7%.

Take `CCCCCCOc1ccc(C(CC(=O)O)C(N)=O)cc1` (configuration not stated): the inhibition is -7.78%.

With `O=C(CSc1ccc2nnc(-c3ccncc3)n2n1)Nc1ccc2c(c1)OCO2`, the inhibition was 5.11%.

For the compound `Fc1ccccc1-c1nc2nc3ccccc3nc2n1CC1CCCO1` (configuration not stated), the inhibition was 14.5%.

`Cc1ccc(C2C=C(c3ccccc3)Nc3nc(N4C(=O)CCC4=O)nn32)cc1` (configuration not stated): the inhibition is 4.75%.

`COc1ccc(C(=O)Nc2cccc(OC)c2)cc1`: the inhibition is 1.64%.

In the case of `CCOC(=O)N1CCC(NC(=O)C2=CCN(S(=O)(=O)c3ccc(F)cc3)CC2)CC1`, the inhibition is -3%.

In the case of `N/C(=N\OC(=O)CCCOc1ccccc1)c1ccncc1`, the inhibition is 2.2%.

`O=C(CSc1nc(O)cc(=O)[nH]1)N1c2ccccc2Sc2ccccc21`: the inhibition was 18.4%.

For the compound `CC1=CCC2C(=O)N(c3ccc(S(N)(=O)=O)cc3)C(=O)C2C1` (configuration not stated), the inhibition is 2.35%.

For `O=S(=O)(Nc1ccc(O)c(Sc2nc3ccccc3s2)c1)c1ccc(F)cc1`, the inhibition is 7.05%.

With `COc1ccccc1-c1ccc(SCC(=O)NCCc2ccccc2)nn1`, the inhibition was 10.8%.

With `CCOC(=O)C1=C(C)NC2=C(C(=O)CCC2)C1c1ccc(O)c(OCC)c1` (configuration not stated), the inhibition was -7%.

Take `Cc1cccc(NC(=S)NC(NC(=O)c2ccco2)C(Cl)(Cl)Cl)c1` (configuration not stated): the inhibition is 18.2%.

Consider `Cc1c(CCC(=O)O)c(=O)oc2cc3occ(C(C)(C)C)c3cc12`, for which the inhibition is 12.5%.

As to `O=C(Nn1c(Cc2cccs2)nc2ccccc2c1=O)c1ccc(F)c(F)c1`, the inhibition is 8.58%.

Regarding `Cc1ccc(C(=O)NCC(=O)OCC(=O)NCCc2ccccc2)s1`, the inhibition is 0.53%.

In the case of `Cc1cccc(N(CC(=O)NC(C)(C)C)C(=O)CS(=O)CC(=O)Nc2ccc3c(c2)OCO3)c1` (configuration not stated), the inhibition is 3.73%.

`CC(C)CC1C(C#N)=C(N)Oc2n[nH]c(-c3cccs3)c21` (configuration not stated): the inhibition was -0.26%.

`Cc1cccc2cc(C(c3nnnn3CC3CCCO3)N3CCc4ccccc4C3)c(=O)[nH]c12` (configuration not stated): the inhibition was 12.2%.

As for `CCOc1ccc(-c2nnc3ccc(SCC(=O)Nc4nc5ccccc5s4)nn23)cc1`, the inhibition was -0.15%.

For the compound `COCCn1c(SCC#N)nnc1-c1ccc2c(c1)OCO2`, the inhibition is -1.51%.

`CCOc1ccc(S(=O)(=O)N2CCOCC2)cc1[N+](=O)[O-]`: the inhibition is 1.27%.

Consider `CCOC(=O)CSCC(=O)Nc1nnc(-c2cccc([N+](=O)[O-])c2)s1`, for which the inhibition was 2.17%.

For the compound `O=C(N=Nc1c(O)[nH]c2ccccc12)c1cccc(S(=O)(=O)Nc2ccccc2Cl)c1`, the inhibition is 13.3%.

For `C=CCn1c(=O)/c(=C/c2ccc(F)cc2)s/c1=C(\C#N)c1nnc2n1CCCCC2`, the inhibition was 20.7%.

For the compound `Cn1ncc2cc(NC(N)=S)ccc21`, the inhibition is 5.67%.

For the compound `CCOC(=O)C1C(=O)CC(C)(O)C(C(=O)OCC)C1c1ccc(Br)cc1` (configuration not stated), the inhibition was 11.1%.

As for `Cc1cc(C(=O)N/N=C/c2cc(Cl)cc([N+](=O)[O-])c2O)c2ccccc2n1`, the inhibition is 30.4%.

`CC1(C)CC(=O)c2c(oc3ccc(NS(=O)(=O)c4cccc5cccnc45)cc23)C1`: the inhibition was 3.99%.

For `CC1(CC(=O)N/N=C/c2cc(Br)c(O)cc2O)OCCO1`, the inhibition is 31.5% (active).

For `CCn1c(SCC(=O)N2CCCC2)nnc1-c1ccc(S(=O)(=O)N2CCCCCC2)cc1`, the inhibition is 17.8%.

In the case of `CCc1nn(C(C)C(=O)N2CCc3ccccc3C2)c(=O)c2cc3occc3n12` (configuration not stated), the inhibition is 2.28%.

For the compound `O=C(CCCO)CCCCCCCCC[C@H]1N[C@H](CO)[C@@H](O)[C@@H]1O`, the inhibition is 7.45%.

Turning to `COc1cc(OC)c(NC(C)C(=O)N2CCCC2)cc1Cl` (configuration not stated), the inhibition was 11.4%.

As to `CCCOc1ccc(C(=O)Nc2ccc(S(=O)(=O)Nc3onc(C)c3C)cc2)cc1`, the inhibition is -1.24%.

On to `Fc1ccc(-c2nc3c(Cl)cc(C(F)(F)F)cn3c2Cl)cc1`, for which the inhibition is -1.92%.

`CC1CC(=O)Nc2ccccc2N1S(=O)(=O)c1ccc(Br)cc1` (configuration not stated): the inhibition was -1.92%.

With `Cc1ccccc1Cn1c(Cc2ccccc2)nc2ccccc21`, the inhibition is -1.18%.

Consider `Cc1csc(Nc2ccccc2)[n+]1C`, for which the inhibition was -12.3%.

For `Cc1nc(N)sc1C(=O)OCC(C)C`, the inhibition is -4.36%.

As to `CCOc1ccc(C(=O)N[C@H](C(=O)Nc2ccc(OC)c(S(=O)(=O)N3CCOCC3)c2)C(C)C)cc1`, the inhibition is 2.14%.

`O=C(N/N=C/c1ccc(-c2ccc([N+](=O)[O-])cc2)o1)C(O)c1ccccc1` (configuration not stated): the inhibition is 18.2%.

For `CCc1nnc(NS(=O)(=O)c2ccc(NC(=S)NC(=O)c3ccncc3)cc2)s1`, the inhibition is 4.45%.

Consider `COc1ccc(NC(=O)C2C(=O)N(C)C3(C)CC2c2ccccc2O3)cc1` (configuration not stated), for which the inhibition was 9.89%.

In the case of `CCCc1ccc(-c2ccc(F)c(N)c2)nc1`, the inhibition was 6.24%.

`CCCc1cc(=O)oc2c(C)c3occ(C)c3cc12`: the inhibition is -0.02%.

On to `O=C(NC1CCCC1)C(c1ccccc1)N(C(=O)c1ccco1)C1CCCC1` (configuration not stated), for which the inhibition is 17.7%.

Consider `Cc1ccc2nc(-c3ccc(SCC(=O)N4CCc5ccccc54)nc3)[nH]c2c1`, for which the inhibition is 4.65%.

Turning to `Cc1cc(OCc2nn[nH]n2)c2c(C)c(CC(=O)O)c(=O)oc2c1`, the inhibition was 0.25%.

On to `COC(=O)c1c(C(=O)OC)c(-c2cccc(Cl)c2)n2c1CS(=O)C2` (configuration not stated), for which the inhibition is 12.7%.

Regarding `N#Cc1nc(COc2ccc(-c3ccccc3)cc2)oc1NCCCN1CCOCC1`, the inhibition was -3.18%.

For `COc1cc(/C=C/C(=O)O)cc(S(=O)(=O)Nc2ccccc2Cl)c1OC`, the inhibition was 5.83%.

For the compound `COC(=O)c1ccc(COc2ncnc3c(Cl)cc(Cl)cc23)o1`, the inhibition was 1.47%.

On to `COc1ccc(OC)c(S(=O)(=O)N2CCC(C(=O)NCCc3ccc(OC)c(OC)c3)CC2)c1`, for which the inhibition was -4.37%.

`COc1cc(CNC(C)(C)C)cc(Br)c1OCc1cccs1`: the inhibition was 6.22%.

On to `CCOc1ccc(CCNC(=O)COC(=O)c2cc(OC)cc(OC)c2)cc1OCC`, for which the inhibition is 6.82%.

As for `N/C(=N\OC(=O)c1cnn(-c2ccccc2)c1C(F)(F)F)c1ccc(C(F)(F)F)cc1`, the inhibition was 13.2%.

`Oc1ccc(C2=Nn3c(nnc3-c3ccco3)SC2)cc1O`: the inhibition was 29.3% (active).

As to `O=C(COc1cc(F)ccc1[N+](=O)[O-])Nc1ccc(N2CCOCC2)cc1`, the inhibition is 1.97%.

Consider `O=C(NCCc1nc2ccccc2[nH]1)/C(=C/c1ccco1)NC(=O)c1ccc(Br)cc1`, for which the inhibition was 3.21%.

In the case of `COc1ccc(NS(=O)(=O)c2cccc(-c3nnc4n3CCCCC4)c2)cc1`, the inhibition is 20%.

`CC1=NNC(=O)C1Oc1ccccc1` (configuration not stated): the inhibition was 3.86%.

Consider `CCCC(=O)N(Cc1cc2cccc(C)c2[nH]c1=O)c1ccccc1OC`, for which the inhibition is 0.65%.

Take `O=C1C2=C(c3ccccc31)[N+](=O)[C@@H]1CCCC[C@@H]1N2[O-]`: the inhibition was 8.78%.

Regarding `CC(=O)N1CCN(c2ccc(NC(=O)c3ccc(Br)o3)cc2Cl)CC1`, the inhibition is 4.42%.

Turning to `COc1ccc(N=C2NC(=O)/C(=C\c3ccco3)S2)cc1`, the inhibition is 6.07%.

Take `CCS(=O)(=O)N1CCC(C(=O)NCc2ccc(F)cc2)CC1`: the inhibition was 5.77%.

`O=C(NC1CCN(C(=O)NC2CCCCC2)CC1)c1ccco1`: the inhibition was 11.5%.

For the compound `CC(C)c1ccc(S(=O)(=O)N2CCN(C(=O)c3ccco3)CC2)cc1`, the inhibition was 0.71%.

For the compound `O=[N+]([O-])c1cc2oc3c(c2c(C=NCc2ccccc2)c1O)CCCC3`, the inhibition is -0.25%.

For `COc1ccc(-c2nc(C#N)c(NCCCN3CCOCC3)o2)cc1`, the inhibition is 27.7% (active).

In the case of `FC(F)(F)c1cc(-c2cccs2)nc2cc(-c3cccs3)nn12`, the inhibition was 2.78%.

As for `Nc1ccc(C(=O)OCC(=O)c2cccc([N+](=O)[O-])c2)cc1`, the inhibition was -2.36%.
